# Out of some 39,000 compounds screened, about 3,300 (8.5%) were called active. This excerpt belongs to a sample that is enriched for actives.
# Tested on: HepG2
# Assay: cytotoxicity call (relative viability < 0.9)
# Details: 10 µM
row,SMILES,cytotoxicity call
1,Cc1cc(=O)oc2c(O)c(O)ccc12,active
2,COc1ccc(S(=O)(=O)Nc2cccc3c2O[C@@H](CN(C)S(=O)(=O)c2ccc(F)cc2)[C@H](C)CN([C@@H](C)CO)C3=O)cc1,inactive
3,C[C@@H]1CCCCO[C@@H](CN(C)CC2CCCCC2)[C@@H](C)CN([C@@H](C)CO)C(=O)c2cc(NC(=O)Cc3ccccc3)ccc2O1,inactive
4,Cc1noc(C)c1S(=O)(=O)Nc1ccc2c(c1)C(=O)N([C@H](C)CO)C[C@@H](C)[C@@H](CN(C)C(=O)Nc1cccc3ccccc13)OCCCC[C@@H](C)O2,inactive
5,C[C@@H]1CN([C@@H](C)CO)S(=O)(=O)c2ccc(-c3cccc(F)c3)cc2O[C@@H]1CN(C)S(C)(=O)=O,inactive
6,COCC(=O)N(C)C[C@H]1Oc2cc(C#CC(C)(C)O)ccc2S(=O)(=O)N([C@H](C)CO)C[C@@H]1C,inactive
7,C[C@@H]1CN([C@H](C)CO)C(=O)c2cc(NS(=O)(=O)c3ccc(Cl)cc3)ccc2O[C@@H](C)CCCCO[C@H]1CN(C)S(=O)(=O)c1ccc(Cl)cc1,inactive
8,C=CC1=C(C)c2cc3[nH]c(cc4nc(cc5[nH]c(cc1n2)c(C)c5CCC(=O)O)C(CCC(=O)O)=C4C)c(C)c3C=C,active
9,CCC(=O)Nc1cccc([C@@H](CCc2ccc(OC)c(OC)c2)OC(=O)[C@@H]2CCCCN2C(=O)C(=O)C(C)(C)CC)c1,inactive
10,O=S1(=O)CC[C@H](N2CCOCC2)C1,inactive
11,C[C@@H](NS(=O)(=O)C1CN(C(=O)OCc2ccccc2)C1)C(N)=O,inactive
12,CC(Cn1cnc2c(N)ncnc21)OCP(=O)(O)O (stereo unspecified),active
13,Cc1noc(C)c1S(=O)(=O)N(C)C[C@@H]1OCCCC[C@H](C)Oc2ccc(NC(=O)Nc3cccc4ccccc34)cc2C(=O)N([C@H](C)CO)C[C@@H]1C,inactive
14,OCc1ccc(-c2cccs2)cc1,inactive
15,C[C@H](CO)N1C[C@H](C)[C@@H](CN(C)C(=O)C2CCOCC2)Oc2cc(-c3ccc(C(=O)N(C)C)cc3)ccc2S1(=O)=O,inactive
16,Cc1noc(C)c1S(=O)(=O)Nc1cccc2c1O[C@H](CN(C)S(=O)(=O)c1ccc(F)cc1)[C@@H](C)CN([C@H](C)CO)C2=O,inactive
17,C[C@H](CO)N1C[C@H](C)[C@H](CN(C)Cc2ccc(C(=O)O)cc2)Oc2c(NC(=O)C3CC3)cccc2C1=O,inactive
18,C[C@@H]1CN([C@@H](C)CO)C(=O)c2cc(NC(=O)Nc3ccc(F)cc3)ccc2O[C@@H](C)CCCCO[C@H]1CN(C)CC1CC1,inactive
19,C[C@@H]1CCCCO[C@H](CN(C)Cc2ccc(Cl)c(Cl)c2)[C@@H](C)CN([C@@H](C)CO)C(=O)c2cc(NC(=O)Nc3ccc(C(F)(F)F)cc3)ccc2O1,active
20,COc1ccc(NC(=O)Nc2ccc3c(c2)C(=O)N([C@@H](C)CO)C[C@H](C)[C@H](CN(C)S(C)(=O)=O)O3)cc1,active
21,Cc1nn2cc(CN)nc2s1,inactive
22,COc1ccc(S(=O)(=O)Nc2ccc3c(c2)CC(=O)N([C@H](C)CO)C[C@H](C)[C@H](CN(C)Cc2ccc(Cl)c(Cl)c2)O3)cc1,active
23,C[C@H](CO)N1C[C@H](C)[C@@H](CN(C)C(=O)c2ccncc2)Oc2ncc(C#CC3CCCCC3)cc2C1=O,inactive

row,SMILES,cytotoxicity call
1,C[C@H](CO)N1C[C@H](C)[C@H](CN(C)C(=O)Nc2ccc3c(c2)OCO3)Oc2ccc(NS(C)(=O)=O)cc2CC1=O,inactive
2,C[C@H](CO)N1C[C@H](C)[C@@H](CN(C)Cc2ccc(Cl)c(Cl)c2)OCCCC[C@H](C)Oc2ccc(N(C)C)cc2C1=O,inactive
3,Cc1ccc(S(=O)(=O)N(C)C[C@H]2OCCCC[C@H](C)Oc3ccc(NC(=O)Nc4ccc(C(F)(F)F)cc4)cc3C(=O)N([C@H](C)CO)C[C@@H]2C)cc1,inactive
4,C[C@@H]1CCCCO[C@H](CN(C)Cc2ccc(C(F)(F)F)cc2)[C@@H](C)CN([C@@H](C)CO)C(=O)c2cc(NC(=O)Nc3ccc(C(F)(F)F)cc3)ccc2O1,inactive
5,CCCCc1oc2ccccc2c1C(=O)c1cc(I)c(OCCN(CC)CC)c(I)c1,active
6,CCCc1cc(=O)nc(SCC(N)=O)[nH]1,inactive
7,O=c1[nH]c(=O)n(C2CC(O)C(CO)O2)cc1F (stereo unspecified),active
8,COc1ccc(NC(=O)Nc2ccc3c(c2)C(=O)N([C@H](C)CO)C[C@H](C)[C@H](CN(C)CC2CCCCC2)OCCCC[C@H](C)O3)cc1,inactive
9,COCCOC(=O)N1C(=O)[C@@]2(c3cc(C#CCCO)ccc31)[C@H](C(=O)NC[C@H](O)c1ccccc1)[C@H]1C(=O)O[C@H](c3ccccc3)[C@H](c3ccccc3)N1[C@@H]2c1ccccc1OCCO,inactive
10,C[C@H](CO)N1C[C@H](C)[C@@H](CN(C)S(=O)(=O)c2ccccc2)Oc2ccc(NC(=O)CCN3CCOCC3)cc2CC1=O,inactive
11,C[C@@H]1CCCCO[C@@H](CN(C)S(=O)(=O)c2ccc(Cl)cc2)[C@H](C)CN([C@@H](C)CO)C(=O)c2cc(NS(=O)(=O)c3ccc(Cl)cc3)ccc2O1,inactive
12,Cc1ccc(S(=O)(=O)N(C)C[C@@H]2Oc3ccc(NC(=O)C4CC4)cc3C(=O)N([C@@H](C)CO)C[C@@H]2C)cc1,inactive
13,C[C@@H]1CCCCO[C@@H](CN(C)C(=O)CCC(F)(F)F)[C@H](C)CN([C@H](C)CO)C(=O)c2cc(NS(=O)(=O)c3cccs3)ccc2O1,inactive
14,COc1ccc(C(=O)Nc2cccc(CN3C(=O)[C@]4(O[C@H](CC(=O)N(CCO)Cc5ccccc5)[C@@H]([Si](C)(C)c5ccc(OC)cc5)[C@@H]4C)c4ccccc43)c2)cc1,active
15,NNC(=O)CCCCC(=O)NO,active
16,C[C@H]1CCCCO[C@@H](CN(C)C(=O)Nc2ccccc2)[C@@H](C)CN([C@@H](C)CO)C(=O)c2cc(NC(=O)Cc3ccccc3)ccc2O1,inactive
17,COc1ccc(NC(=O)Nc2ccc3c(c2)C(=O)N([C@H](C)CO)C[C@H](C)[C@@H](CN(C)C(=O)Cc2ccccc2)OCCCC[C@@H](C)O3)cc1,inactive
18,Clc1ccc(-c2onc3cc(-c4ccccc4)ccc23)cc1,active
19,C[C@H](CO)N1C[C@H](C)[C@H](CN(C)S(=O)(=O)c2ccc(Cl)cc2)OCCCC[C@H](C)Oc2ccc(NS(=O)(=O)c3ccc(Cl)cc3)cc2C1=O,active
20,NCc1c[nH]nc1-c1ccccc1,inactive
21,C[C@@H]1CN([C@H](C)CO)C(=O)c2cccc(NS(=O)(=O)c3ccc(F)cc3)c2O[C@H]1CN(C)S(=O)(=O)c1ccc(F)cc1,inactive
22,Cc1ccc2ncc(-c3ccc4cc(C)ccc4n3)cc2c1,inactive
23,C=CCOC(=O)N(C)C[C@@H]1OCCCC[C@H](C)Oc2ccc(NC(=O)Nc3ccccc3)cc2C(=O)N([C@H](C)COC(=O)c2ccccc2)C[C@H]1C,inactive

row,SMILES,cytotoxicity call
1,CS(=O)(=O)Nc1ccc2oc3c(OC(F)F)ccc(C(=O)Nc4c(Cl)cncc4Cl)c3c2c1,inactive
2,C[C@@H]1CN([C@@H](C)CO)C(=O)Cc2cc(NS(C)(=O)=O)ccc2O[C@@H]1CN(C)Cc1ccc(C(=O)O)cc1,inactive
3,Nc1ccc(/C=C/C(=O)NCc2cc3cc(-c4ccc(C(=O)N5CCC(F)(F)CC5)cc4)cc(-c4ccc(F)cc4)c3o2)cn1,active
4,C[C@H](CO)N1C[C@H](C)[C@H](CN(C)CC2CC2)OCCCC[C@H](C)Oc2ccc(NC(=O)Nc3cccc4ccccc34)cc2C1=O,inactive
5,C[C@H]1CN([C@@H](C)CO)C(=O)c2cccc(NC(=O)C3CCCCC3)c2O[C@H]1CN(C)Cc1ccc(-c2ccccc2)cc1,inactive
6,Cc1ccccc1S(=O)(=O)N(C)C[C@@H]1Oc2ccc(NC(=O)Nc3cccc(C(F)(F)F)c3)cc2CC(=O)N([C@@H](C)CO)C[C@@H]1C,inactive
7,O=C(C=Cc1ccc(O)cc1)c1ccccc1O,inactive
8,COc1ccc(CN(C)C[C@H]2OCCCC[C@H](C)Oc3ccc(NS(=O)(=O)c4ccc(F)cc4)cc3C(=O)N([C@@H](C)CO)C[C@@H]2C)cc1,inactive
9,CO[C@@H]1CN(C)C(=O)c2cc(NC(=O)NC3CCCCC3)ccc2OC[C@@H](C)N(CCc2ccccc2)C[C@@H]1C,inactive
10,C[C@@H]1CN([C@H](C)CO)C(=O)Cc2cc(NC(=O)Nc3ccc4c(c3)OCO4)ccc2O[C@H]1CN(C)Cc1ccc(-c2ccccc2)cc1,inactive
11,CSCC[C@H](NC(=O)[C@H](Cc1ccc(OS(=O)(=O)O)cc1)NC(=O)[C@@H](N)CC(=O)O)C(=O)NCC(=O)N[C@@H](Cc1c[nH]c2ccccc12)C(=O)N[C@@H](CCSC)C(=O)N[C@@H](CC(=O)O)C(=O)N[C@@H](Cc1ccccc1)C(N)=O,active
12,CCS(=O)(=O)NCC[C@H]1CC[C@H](NS(=O)(=O)c2cccc(F)c2)[C@@H](CO)O1,inactive
13,CC(C)CC#Cc1ccc2c(c1)O[C@@H](CN(C)S(=O)(=O)c1cccc(F)c1)[C@H](C)CN([C@H](C)CO)S2(=O)=O,inactive
14,N=C(C[n+]1ccccc1)NO,active
15,C[C@H]1CCCCO[C@H](CN(C)C(=O)C2CCCCC2)[C@@H](C)CN([C@@H](C)CO)C(=O)c2cc(NC(=O)CCC(F)(F)F)ccc2O1,inactive
16,Cc1noc(C)c1S(=O)(=O)Nc1ccc2c(c1)C(=O)N([C@H](C)CO)C[C@@H](C)[C@@H](CN(C)S(=O)(=O)c1ccccc1)O2,inactive
17,O=C(NCCCN1CCOCC1)c1ccc(Cl)cc1,inactive
18,CCOc1ccc(Nc2nc3c(=O)nc[nH]c3n2[C@H]2O[C@@H](CO)[C@@H](O)[C@@H]2O)cc1,inactive
19,C[C@@H]1CCCCO[C@@H](CN(C)Cc2ccc(Cl)c(Cl)c2)[C@@H](C)CN([C@H](C)CO)C(=O)c2cc(NC(=O)Nc3ccc(F)cc3)ccc2O1,inactive
20,C[C@H](CO)N1C[C@H](C)[C@@H](CN(C)S(=O)(=O)c2cn(C)cn2)Oc2ccc(NS(C)(=O)=O)cc2C1=O,inactive
21,O=C(C[C@H]1C[C@H]2c3cc(NC(=O)Nc4ccc(C(F)(F)F)cc4)ccc3O[C@H]2[C@@H](CO)O1)NCCc1ccccc1,inactive
22,COc1ccc(NC(=O)N(C)C[C@@H]2OCCCC[C@@H](C)Oc3ccc(NC(=O)c4ccccc4)cc3C(=O)N([C@@H](C)CO)C[C@@H]2C)cc1,inactive
23,COc1cc(C=CC(=O)C=C(O)C=Cc2ccc(O)c(OC)c2)ccc1O,active

# From the antibiotic and cytotoxicity screens of Wong et al. (2023)
